# Assay outcomes as filed in PubChem BioAssay.
# Compounds with a hit are over-represented: about 1.2% of the library has one in this group of screens.
# PLCg1 inh: blocks human PLC-gamma1 enzyme activity; actives 0.84% (n = 370,000); AID 720700; P19174; purified PLC-gamma1, fluorogenic substrate, fluorescence; inhibition, % at 12.2 µM; in the data active means inhibition above about 9.5%
# GC-B act: GC-B (human) receptor activation. P20594. HEK293-GC-B cells, CNP EC30, cGMP TR-FRET; 0% at EC30 CNP, 100% saturating CNP. activation, % at 10 µM. actives 0.11% (n = 370,000). AID 1920062;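 active means activation at 10 µM reaching about 35% in either raw or pattern-adjusted values, limit read from the data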
# Target sequence (P20594 whole entry, looked up): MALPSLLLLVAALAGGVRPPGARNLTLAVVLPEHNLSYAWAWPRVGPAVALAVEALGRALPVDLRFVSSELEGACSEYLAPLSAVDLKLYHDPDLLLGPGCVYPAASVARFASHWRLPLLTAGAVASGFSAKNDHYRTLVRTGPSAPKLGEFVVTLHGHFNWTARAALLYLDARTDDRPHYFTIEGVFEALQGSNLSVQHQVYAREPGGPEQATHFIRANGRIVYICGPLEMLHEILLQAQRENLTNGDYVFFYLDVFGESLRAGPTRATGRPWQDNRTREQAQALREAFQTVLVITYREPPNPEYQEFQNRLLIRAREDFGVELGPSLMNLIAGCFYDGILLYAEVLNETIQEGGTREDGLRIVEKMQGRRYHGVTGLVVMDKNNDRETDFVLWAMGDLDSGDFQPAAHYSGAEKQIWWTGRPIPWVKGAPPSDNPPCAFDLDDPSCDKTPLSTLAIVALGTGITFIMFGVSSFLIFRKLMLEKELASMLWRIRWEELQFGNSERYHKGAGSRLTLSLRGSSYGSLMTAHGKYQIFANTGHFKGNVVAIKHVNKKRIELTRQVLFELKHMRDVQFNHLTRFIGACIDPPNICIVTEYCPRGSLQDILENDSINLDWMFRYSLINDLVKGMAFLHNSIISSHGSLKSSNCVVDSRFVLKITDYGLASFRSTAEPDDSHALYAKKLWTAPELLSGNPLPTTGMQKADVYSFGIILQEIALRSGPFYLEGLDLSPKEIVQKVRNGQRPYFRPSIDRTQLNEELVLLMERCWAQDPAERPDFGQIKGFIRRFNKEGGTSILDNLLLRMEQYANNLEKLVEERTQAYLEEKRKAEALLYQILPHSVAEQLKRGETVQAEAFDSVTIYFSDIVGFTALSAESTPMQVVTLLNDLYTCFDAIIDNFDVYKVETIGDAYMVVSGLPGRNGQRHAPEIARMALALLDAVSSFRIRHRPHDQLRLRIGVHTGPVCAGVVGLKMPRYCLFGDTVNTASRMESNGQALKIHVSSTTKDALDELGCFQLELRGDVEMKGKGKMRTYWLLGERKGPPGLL
# GC-A act: GC-A (human) enzyme activation | P16066 | HEK293 GC-A cells, cGMP TR-FRET, EC30 ANP; 0% at EC30 ANP, 100% saturating ANP | activation, % at 10 µM | actives 0.14% (n = 370,000) | AID 1671463; in the data active means activation above about 40%
# PLC-beta3 inh: blocks human PLC-beta3 enzyme activity. actives 0.18% (n = 370,000). inhibition, % at 12.2 µM. Purified PLC-beta3, fluorogenic substrate, fluorescence. AID 720704. Q01970; in the data active means inhibition above about 11%
# A number is an active result; 0 = inactive; - = not tested or not shown.
SMILES,PLCg1 inh,GC-B act,GC-A act,PLC-beta3 inh
Cc1cc(C)c(C)c(S(=O)(=O)ON2C(=O)c3ccccc3C2=O)c1C,0,47,42,0
CCCn1c(N)c(C(=O)CSc2nc(C)cs2)c(=O)[nH]c1=O,0,0,0,0
COc1ccccc1NC(=O)Nc1nc(C(N)CCc2ccccc2)cs1 (stereo not drawn),11,0,0,0
CCOC(=O)Cn1ccc(NC(=O)COc2ccc(F)cc2F)n1,0,0,41.0,0
CC[C@]12c3[nH]c4ccc(Cl)cc4c3CCN1C(=O)[C@@H](CC(=O)NCc1ccco1)C[C@@H]2C(=O)N1CCN(C(=O)c2ccco2)CC1,0,0,0,0
O=C(OCn1nnc2ccccc2c1=O)c1cccnc1Cl,12,0,0,0
CCCc1ccc(C2C3=C(CC(C)(C)CC3=O)NC3=C2C(=O)c2ccccc23)cc1 (stereo not drawn),10.3,0,0,0
CN(C)c1nc(N(C)C)nc(N(C)C)n1,9.6,0,0,0
Cc1csc(CNc2ncnc3ccc(-c4ccoc4)cc23)c1,0,36.7,0,0
Cc1ccccc1OCC(=O)N(Cc1cccs1)C1CCS(=O)(=O)C1 (stereo not drawn),0,0,0,0
CC1=C(C(=O)N2CCOCC2)C(c2ccc(Cl)cc2)NC(=S)N1 (stereo not drawn),0,61,54,0
CC(=O)Nc1ccc(S(=O)(=O)N(CCCN2CCOCC2)Cc2cccs2)cc1,0,0,0,0
O=C1c2ccccc2C(Nc2ccc3c(c2)OCCO3)N1Cc1ccc2c(c1)OCO2 (stereo not drawn),0,0,0,0
O=[N+]([O-])c1c(Nc2ccccn2)cc(Cl)c2nonc12,0,43,50,0
COc1cc(-c2cc(NC=O)c3ncc(-c4ccccc4)n3c2)cc(OC)c1OC,0,35,0,0
O=C(Nc1nc2c(F)cc(F)cc2s1)C1CC1,0,0,66.9,0
CCN(CC)C1CCN(C(=O)c2ccc(OC3CCN(CCc4ccccc4)CC3)cc2)C1 (stereo not drawn),0,0,0,0
O=C(c1ccccc1)N1CCOC12CCN(c1ncc(C(F)(F)F)cc1Cl)CC2,0,0,0,0
O=C(NCc1ccccc1)/C(NC(=O)c1ccccc1)=C(/Sc1ccccn1)c1ccccc1,0,0,0,0
S=C(NCc1ccccc1)N/N=C/c1cccs1,0,0,0,0
O=C(c1ccccc1)c1ccccc1,0,0,0,11
COc1cc(Cl)ccc1OCc1cc(C(=O)N[C@H]2CCCCNC2=O)no1,0,0,59.9,0
CCc1nnc2c(NCCc3ccc(OC)c(OC)c3)nc3ccccc3n12,0,53,40,0
COc1cc(-c2cc(NC=O)c3ncc(-c4ccc(C(C)=O)cc4)n3c2)cc(OC)c1OC,0,35,0,0
O=C(Nc1ccncc1)c1ccc(NS(=O)(=O)c2cccc(F)c2)cc1,0,0,0,0
SMILES,PLCg1 inh,GC-B act,GC-A act,PLC-beta3 inh
Cc1ccc(Nc2nc(N)c([N+](=O)[O-])c(NCc3ccco3)n2)cc1,0,0,41,0
CCC(C)(C)NC(=O)C(c1ccc(OC)cc1)N(Cc1ccccc1)C(=O)CCC(=O)Nc1cc(C)on1 (stereo not drawn),0,0,0,0
Cc1cc(NC(=O)CN2C(=O)C3CC=CCC3C2=O)no1 (stereo not drawn),0,0,0,0
O=C(NC1CCCC1)C1CCN(c2nccs2)CC1,0,0,0,0
N#Cc1c(-c2cccs2)cc(-c2cccs2)[nH]c1=O,0,0,0,0
Nc1nc(NCc2ccco2)nc(Nc2ccccc2)c1[N+](=O)[O-],0,0,0,0
O=[N+]([O-])c1cc2no[n+]([O-])c2cc1N1CCCCC1,0,0,42,0
COc1ccc(OC)c(CN2C(=O)CSCC2(C)C(=O)NCc2ccccc2)c1 (stereo not drawn),0,0,0,12
Nc1nc(Nc2ccccc2)nc(NCc2ccco2)c1[N+](=O)[O-],0,0,47,0
C=CC[C@@H](CC(=O)N[C@@H](CO)Cc1ccccc1)C(=O)N[C@H](COC(=O)[C@@H](CC=C)Cc1ccc(F)cc1)C(C)(C)C,0,0,0,0
O=C(Nc1cccc(-c2csc(Nc3ccccc3)n2)c1)c1ccccc1,0,0,0,0
CC(=O)Oc1cc2c(C(=O)NCCCN3CCOCC3)c(C)oc2c2ccccc12,0,0,0,0
COc1cc(/C=N/NC(=O)C(Cc2c[nH]c3ccccc23)NC(=O)OCc2ccccc2)cc([N+](=O)[O-])c1O (stereo not drawn),11.4,0,0,0
CCCN1C(=O)/C(=C/c2cc(C)n(C)c2C)SC1=Nc1ccc(OCC)cc1,0,0,0,0
CC(OC(=O)CCCNC(=O)c1ccc(Cl)cc1)C(=O)N(C)Cc1ccccc1 (stereo not drawn),0,0,0,0
COc1ccc(CCNc2nc3ccccc3n3cnnc23)cc1OC,0,0,0,0
COc1ccc(NC(=O)/C(Cl)=C(/Cl)S(=O)(=O)Cc2ccccc2)cn1,10,0,0,0
COc1ccc(NC(=O)c2cc(-c3cc(F)ccc3OCC3CCCO3)n[nH]2)c(C)c1 (stereo not drawn),0,79,60,0
COc1ccccc1N(C)S(=O)(=O)c1ccc(C(=O)N(C)Cc2cccc(OC)c2OC)cc1,0,0,0,0
CCCCCC(=O)Nc1nc2ccccc2[nH]1,0,0,0,0
CC(OC(=O)c1ccccn1)C(=O)Nc1ccc(C(F)(F)F)cc1 (stereo not drawn),0,0,0,0
N#CCN1C(=S)N=C(Nc2cccc(Cl)c2)C12CCCCC2,0,0,0,0
C=CCn1c(=O)c2ccccc2n2c(SCc3nc4ccccc4s3)nnc12,0,0,0,0
Cc1onc(-c2c(F)cccc2Cl)c1C(=O)NCc1ccc(S(N)(=O)=O)cc1,0,0,0,0
Cc1cc(C(=O)COC(=O)c2ccc3c(c2)OCO3)c(C)n1Cc1cccs1,10,0,0,0
SMILES,PLCg1 inh,GC-B act,GC-A act,PLC-beta3 inh
O=C(Nc1ccc(S(=O)(=O)N2CCCC2)cc1)c1ccccc1,0,0,0,0
CCCC12CN3CC(C)(CN(C1)C3c1ccc([N+](=O)[O-])o1)C2=O (stereo not drawn),0,0,0,0
O=C(NCCNC(=O)C(F)(F)F)c1ccncc1,0,0,0,0
Fc1ccccc1/C=N/Nc1ncnc2nc[nH]c12,9.8,0,0,0
O=C(O)c1nn(-c2ccc(F)cc2)ccc1=O,0,0,0,0
CNC(=O)c1sc(-c2ccc(Cl)cc2)nc1C,0,0,46,0
CCOC(=O)c1ccc(NC(=O)Cn2c(C)nc3c(sc(=S)n3CC)c2=O)cc1,0,0,0,0
O=C(COC(=O)CNC(=O)c1ccc(Cl)cc1Cl)NC(=O)NCc1ccccc1,11,0,0,0
O=C1OCCC1Sc1nnc(-c2ccc(Cl)cc2Cl)o1 (stereo not drawn),0,0,70,0
N=C1C(c2nc3ccccc3s2)=C(O)CN1Cc1ccccc1,0,0,45.5,0
CC(C)C[C@@H](CSc1ccccc1)N1CCN(C)CCC1=O,9.7,0,0,0
Cn1c(/C(C#N)=C/Nc2ccccn2)nc2ccccc21,0,0,0,0
O=C(/C=C/c1ccccc1)NC(=S)NNC(=O)c1ccco1,0,0,0,0
CCOC(=O)Cc1cc(=O)n2[nH]c(C)c(-c3ccc(OC)cc3)c2n1,0,51,49,0
CC(C)NC(=O)CSc1ccccc1C(=O)N1CCN(S(=O)(=O)Cc2ccccc2)CC1,11,0,0,0
